Laboratory results from ChEMBL document CHEMBL3988442, “University of Dundee, Small-Polar-MMV Screening Library” (2021).
The whole screen tested about 69,000 compounds, of which about 1,000 (1.4%) showed an effect of 50% or more. This is one part of a sample in which strong results are shown more often than they occur.

Tested on: Leishmania donovani
Test: Leishmania intramacrophage assay
Type: functional, organism-based
Design: scale not given: in the data most compounds retested in dose-response had high values

| Structure (SMILES) | Percent Effect (30.3 µM, […]) [%] | Percent Effect (30 µM, 30.03 µM) [%] |
| --- | --- | --- |
| C/N=C1\c2cc3cc(OC)ccc3n2CCN1Cc1ccccc1.O=C(O)C(F)(F)F | 57.81 |  |
| O=C(c1nc(N2CCCC2)ncc1Cl)N1CCN(Cc2ccsc2)CC1 | 1.991 |  |
| COc1cccc(Nc2nc(C3CCCNC3)c3ccccn23)c1.Cl (stereo not drawn) | 2.866 |  |
| Cc1cc(C)c2ncc(C#N)c(NC3CCN(CC(N)=O)CC3)c2c1 | 5.1 |  |
| Cc1cc(N2CCC(N(C)C(=O)c3ccc(C#N)cc3)CC2)nc(C)n1 | 14.71 |  |
| CC(C)N1CCC(NC(=O)c2cn(-c3ccc(F)cc3)nn2)C1 (stereo not drawn) | -11.91 |  |
| O=C1CC(c2cccnc2)c2c(c(C(=O)O)cn2-c2ccc(Cl)cc2)N1 (stereo not drawn) | 19.15 |  |
| CN(C)C(=O)CC1CC2(CCN(CC3CC3)CC2)Oc2ccccc21.O=C(O)C(F)(F)F (stereo not drawn) | 9.368 |  |
| COc1ccc(C[C@H]2CN(C(=O)c3cc(C)no3)CC[C@H]2OC)cc1 | 7.467 |  |
| O=C(O)C(F)(F)F.O=C1CC2(CCCCN2CC2CC2)CN1c1ccccc1 (stereo not drawn) | 20.41 |  |
| Cc1ccc2c(n1)N(CCN(C)C)CCN(C(=O)c1cscn1)C2.O=C(O)C(F)(F)F.O=C(O)C(F)(F)F | 4.389 |  |
| Cc1noc(C)c1CN1CCOCC12CCN(c1cnccn1)CC2.O=C(O)C(F)(F)F | 60.72 |  |
| CCOCCN1CCN(CC(=O)NC2(C#N)CCCC2)CC1CC (stereo not drawn) | 4.261 |  |
| CCCC(C(=O)NC1CCN(S(C)(=O)=O)CC1)n1cccc1 (stereo not drawn) | 18.03 |  |
| COc1ccc(C2CCCN2C(=O)c2ccc(=O)n(C)c2)cc1OC (stereo not drawn) | -9.758 |  |
| Cc1ccc(CN2CCCC23CCN(S(=O)(=O)c2ccccc2)C3)o1 (stereo not drawn) |  | 49.3 |
| O=C1CC[C@H](C(=O)N(Cc2cccc(Br)c2)C2CC2)N1 | 50.36 |  |
| CC(C)SCC(=O)NCc1cc2n(n1)CCCN(C1CCCCC1)C2 | 64.6 |  |
| CCn1nccc1CN(C)C(=O)Cn1nc(C)cc1C | 19.68 |  |
| CN(Cc1ccccn1)C(=O)[C@H]1CO[C@H]2CCN(CC3CC3)C[C@H]2C1.O=C(O)C(F)(F)F.O=C(O)C(F)(F)F | 67.47 |  |
| CC(C)Cc1cc(CC2(NCc3ccco3)COC2)no1 | 63.35 |  |
| NCCc1n[nH]c(=O)n1-c1cccc(Cl)c1Cl | 4.495 |  |
| COCC1c2c(cnn2C)CCN1C(=O)c1cscn1.O=C(O)C(F)(F)F (stereo not drawn) | 23.63 |  |
| OCc1c(Cl)ncn1-c1ccc(F)cc1 | 25.45 |  |
| CC(Cc1cccnc1)Nc1ncnc2cccc(F)c12 (stereo not drawn) | 5.204 |  |
| CC(C)Oc1ncccc1CNC(=O)NC(C)c1cccs1 (stereo not drawn) | 19.58 |  |
| CNc1cncc(C2CCCN2C(=O)CCn2ccnc2)n1 (stereo not drawn) | 1.152 |  |
| O=C1NCC(C(=O)N(Cc2cccc(Br)c2)C2CC2)N1 (stereo not drawn) | -2.381 |  |
